The campaign covered roughly 360,000 compounds. About 1,700 (0.47%) were called active. Rule as the data show it: active = activation above about 15%; inactive = the rest. The sample as a whole holds a higher share of actives than the screen did.

The assay can be described thus: counter-screen for M1 agonists: effect in parental CHO-K1 cells (AID 602248).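 Also: untransfected CHO-K1 host cells lacking M1 receptor as counterscreen.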 The following applies: Fluo-8 calcium fluorescence, at 3 µM, hits give high values, scaled to maximal ATP response, vehicle zero. Background: A counterscreen serves to expose hits that act by an unwanted route or on another target.
Consider `CC(C)(O)C#Cc1ccc(CNC[C@H]2O[C@@H](n3cnc4c(=O)[nH]c(N)nc43)[C@H](O)[C@@H]2O)s1`, for which the activation is 0.21% (inactive). Regarding `COc1ccc(C(=O)NC(=S)NNC(=O)CCc2ccccc2)cc1`, the activation is 21.1% (active). In the case of `Cc1nc(NC(CC(C)C)C(=O)O)c2nc(C)oc2n1` (stereo unspecified), the activation is -0.16% (inactive).

Regarding `CCCc1ccc(OCC(=O)NNC(=S)NC(=O)c2ccco2)cc1`, the activation is 7.19% (inactive). As to `CSc1sc(C)cc1C1C(C#N)=C(N)N(c2cccnc2)C2=C1C(=O)CCC2` (stereo unspecified), the activation was 0.25% (inactive).

In the case of `CCCOCC(O)CC(CC)C(=O)NNC(=S)Nc1ccccc1` (stereo unspecified), the activation is 0.03% (inactive). To `O=C(O)c1cc2c(cc1NC(=O)c1c(F)cccc1Cl)OCCCO2` belongs 0.67% (inactive).

For `COc1cccc2c1C(=O)c1c(O)c3c(c(O)c1C2=O)CC(O)(C(C)=NNC(=O)c1ccc(Cl)c(Cl)c1)CC3OC1CC(N)C(O)C(C)O1` (stereo unspecified), the activation was 7.82% (inactive).

On to `COc1cccc(CNc2nc(NCc3ccccc3OC)nc3ccsc23)c1`, for which the activation was 8.82% (inactive). `N#CC1(Nc2ccc3c4c(cccc24)CC3)CCCCC1`: the activation is 41% (active).

`CN1C(C)(C)CC(NC(=O)CCC(=O)NC2CC(C)(C)N(C)C(C)(C)C2)CC1(C)C`: the activation is 0.35% (inactive). Regarding `O=C(NNC(=O)c1csc(-c2cccnc2)n1)Nc1ccc(Cl)cc1`, the activation was 0.53% (inactive). With `CCNC(=O)N1CCN(S(=O)(=O)c2ccc3c(c2)OCCCO3)CC1`, the activation is 1.28% (inactive). `O=C(CCCOc1ccccc1)Nc1cccc(C(=O)O)c1`: the activation was 0.45% (inactive). `COCCNc1ncnc2c1nc1n2CCCC1`: the activation is 0.47% (inactive). As to `C=CCNC(=O)/C=C/c1ccc(C(C)C)cc1`, the activation is -0.17% (inactive). As to `Cc1scc(C(=O)NNC(=S)NCc2ccccc2)c1C`, the activation was 1.16% (inactive). Regarding `Cc1cccc(C(=O)OCC(=O)Nc2sccc2C(N)=O)c1C`, the activation is -0.07% (inactive). For the molecule `Cc1ccc(-c2cccc([C@H]3[C@@H]4C=CC[C@@H](C)[C@@H]4C(=O)N3Cc3ccccc3)c2)cc1`, the activation was 0.28% (inactive). In the case of `Cc1ccc(S(=O)(=O)N(C)C)cc1NC(=O)COC(=O)C1COc2ccccc2O1` (stereo unspecified), the activation is 1.48% (inactive). Consider `Cc1ccc(C(=O)N2CCC(n3nccc3NC(=O)Nc3cccc(F)c3)CC2)cn1`, for which the activation was 1.73% (inactive). To `CN(C(=O)CC1C(=O)NCCN1Cc1ccc2ccccc2c1)C1CCOCC1` (stereo unspecified) belongs 0.91% (inactive).

For the molecule `CN(C(=O)CN(CCO)CC(=O)N(C)C(C)(C)Cc1ccccc1)C(C)(C)Cc1ccccc1`, the activation is 30.2% (active). To `COC(=O)c1ccc(CSc2ccc3nnc(-c4ccccc4)n3n2)o1` belongs 2.77% (inactive); to `COc1ccc(C2(C)NC(=O)N(CC(=O)c3ccc4c(c3)OCO4)C2=O)cc1` (stereo unspecified), 9.33% (inactive); to `COc1cccc(-c2ccc(C#N)c(SCC(=O)NCCc3ccc(Cl)cc3)n2)c1`, -0.1% (inactive). In the case of `CC(=O)c1ccc(NC(=O)C(C)NCc2ccc(Cl)cc2)cc1` (stereo unspecified), the activation was 0.45% (inactive). `CCC(=O)c1cc(F)ccc1OCC(=O)Nc1ccc2c(c1)OCCO2`: the activation is 0.59% (inactive).

As for `O=C(CSc1ccc(Cl)cc1)NC1CC1`, the activation was -0.25% (inactive). Regarding `O=C(CCN1C(=O)COc2ccccc21)NCCCN1CCN(c2ccc(F)cc2)CC1`, the activation is 0.21% (inactive). In the case of `CC(C)NC(=O)c1ccc(Sc2ccccc2)c([N+](=O)[O-])c1`, the activation was -0.3% (inactive).

For `COc1ccc(C(C)NC(=O)C23CC4CC(CC(C4)C2)C3)cc1` (stereo unspecified), the activation is -0.13% (inactive). Turning to `CCCCN1C(=O)C(=O)N(CC(=O)Nc2cccc(C(C)=O)c2)C1=O`, the activation is -0.29% (inactive). As for `COc1ccc(Br)cc1CN(C)CC(=O)Nc1cc(Cl)cc(Cl)c1`, the figure is 18.5% (active); as for `CCC1(C)Cc2c(sc3nc(SC)[nH]c(=O)c23)CO1` (stereo unspecified), 18.7% (active); as for `N#C/C(=C/c1ccc(N2CCCCC2)o1)C(=O)NCCc1c[nH]c2ccccc12`, 24.1% (active). In the case of `COc1ccc(-n2c(Cc3cccn3C)nnc2SCC(=O)Nc2cc(C)cc(C)c2)cc1`, the activation was -0.02% (inactive). To `Cc1ccc(NC(=O)COC(=O)CN2CCCCCC2=O)c(C)c1` belongs -0.27% (inactive); to `CN(c1ccc(OCC(=O)NC2=NCCS2)cc1)S(=O)(=O)c1ccc(F)cc1`, 6.36% (inactive); to `COc1ccc2c(CN3CCN(S(=O)(=O)c4cccs4)CC3)cc(=O)oc2c1`, 16.1% (active).

Take `Cc1ccc2oc(=O)ccc2c1`: the activation is 0.97% (inactive). As to `CCCCc1ccc(S(N)(=O)=O)cc1`, the activation was 1.03% (inactive). Take `CC(=O)N1CCC(N(C(=O)Nc2ccc(Cl)cc2)C(C)C)CC1`: the activation was 1.09% (inactive). Consider `Cc1ccc(/C=C(\C#N)C(=O)Nc2cccc3ncccc23)o1`, for which the activation was 2.57% (inactive).

With `CCOC(=O)[C@]12CCC=C1N(Cc1cccc3ccccc13)C(=O)[C@H](CC(=O)NCc1cccc(C(F)(F)F)c1)C2`, the activation was 0.16% (inactive). Take `O=C(O)/C=C/c1ccc(S(=O)(=O)N2CCCCCC2)cc1`: the activation is -0.04% (inactive). Take `N#C/C(=C\c1ccc(N2CCOCC2)o1)C(=O)N1CCOCC1`: the activation is 4.52% (inactive). `CC(=O)c1c(C)[nH]c(C(=O)COC(=O)CCOc2ccc(C)cc2)c1C`: the activation is 7.01% (inactive). As for `O=C(NCCCN1CCCC1=O)c1cccc(S(=O)(=O)NCc2ccccc2)c1`, the figure is 0.5% (inactive). To `CN(C)c1ccc(C(CNC(=O)c2ccc(F)cc2)c2c[nH]c3ccccc23)cc1` (stereo unspecified) belongs 0.33% (inactive). As to `CCOc1ccc(CC(=O)NC2CCN(Cc3ccccc3)CC2)cc1`, the activation was 0.21% (inactive). `CC(=O)Oc1ccc(-c2cccc(C(=O)N3CCCCC3)c2)cc1`: the activation is 2.44% (inactive). Consider `O=C(Nc1cc(Cl)ccc1N1CCOCC1)c1ccc(N2CCCC2=O)cc1`, for which the activation was 1.09% (inactive). As for `CN(Cc1cccnc1)C(=O)c1cc(COc2ccc3ncccc3c2)on1`, the activation was 17.9% (active). For the molecule `NC(=O)C1=C[C@@H](c2csc3ccccc23)C[C@@H](OCc2ccc(CO)cc2)O1`, the activation is 5.09% (inactive). To `c1ccc2c(c1)OCC(CNc1ncnc3nc[nH]c13)O2` (stereo unspecified) belongs 109% (active).

With `CN(C(=O)CN1C(=O)NC(C)(CCc2ccccc2)C1=O)c1ccccc1` (stereo unspecified), the activation is 1.76% (inactive). As for `COc1ccc([C@H]2C[C@@H](n3cc(COC(=O)c4ccccc4)nn3)[C@H](O)CN2C(=O)c2cccs2)cc1`, the activation was 4.74% (inactive). For `COc1ccc(C(=O)NNC(=S)NC(=O)c2ccccc2)cc1`, the activation is 38.2% (active).

As for `CC/C(C)=N/Nc1nc2sc3c(c2c(=O)[nH]1)CC(C)(C)OC3`, the activation was 0.65% (inactive). Consider `Cc1c(Cl)c([N+](=O)[O-])nn1Cc1ccc(C(=O)N/N=C\c2cc(Cl)ccc2O)o1`, for which the activation is 19.9% (active). Take `O=C(CC(=O)N/N=C\c1cccc(Cl)c1Cl)NCc1ccccc1`: the activation is 6.61% (inactive). With `O=C(CSc1nnc(CN2CCCC2)n1-c1ccc(F)cc1)c1ccc2c(c1)OCO2`, the activation is 1.52% (inactive). With `CCCc1ccc(C(=O)COC(=O)CN2C(=O)NC3(CCCCC3C)C2=O)cc1` (stereo unspecified), the activation was 5.23% (inactive). Take `CN(C)c1ccc(/C=N/NC(=O)c2ccc(Cn3cc(Br)cn3)o2)cc1`: the activation is 0.99% (inactive). To `CCCCC(CC)CNC(=O)C(=O)C1C(=O)Nc2ccccc21` (stereo unspecified) belongs -0.65% (inactive); to `O=C(COC(=O)c1ccc(Cl)nc1)NCc1ccc2c(c1)OCO2`, 1.56% (inactive); to `CC(=O)NC(=S)Nc1ccc(NC(=S)NC(=O)c2ccc([N+](=O)[O-])cc2)cc1`, 24.5% (active). For `O=C(CNCc1ccc(Cl)cc1)Nc1cccc(C(=O)O)c1`, the activation is 18.2% (active). For `CC(=O)NC(=S)NNC(=O)c1ccc(Br)cc1`, the activation is -0.94% (inactive). As for `Cc1nc(Cl)c(C#N)c2c1CCCC2`, the activation was 0.61% (inactive). `COc1ccc(CC(=O)NC(C)c2ccc(Cl)c(Cl)c2)cc1S(=O)(=O)N1CCOCC1` (stereo unspecified): the activation is 2.98% (inactive).

For the molecule `CC(=O)c1ccccc1NC(=O)COC(=O)C1COc2ccccc2O1` (stereo unspecified), the activation was 0.64% (inactive). As to `CCN1/C(=C\c2ccc3ccccc3[n+]2CC)Sc2cc(C)ccc21`, the activation is 22.8% (active). Turning to `O=C(NNC(=S)NCc1ccccc1)c1ccc(OC(F)F)cc1`, the activation was 15.8% (active). As to `CCCC(C)C(=O)Nc1ccc(NC(C)=O)cc1` (stereo unspecified), the activation is -0.01% (inactive). As to `Cc1cccc(CN2CCC(CNC(=O)Nc3ccc(F)c(Cl)c3)CC2)c1`, the activation was 29.2% (active). On to `CCOC(=O)C(C)Sc1nnc(CSc2nc3nc(C)cc(C)n3n2)o1` (stereo unspecified), for which the activation is 1.72% (inactive).

As to `CC(C)C(=O)Nc1ccc2c3c(cccc13)CC2`, the activation is -0.06% (inactive). Take `Cc1oc2nc(SCC(=O)Nc3ccc(S(N)(=O)=O)cc3)nc(NC(=O)c3ccccc3)c2c1C`: the activation is 0.44% (inactive).

Take `Cc1onc(-c2ccccc2)c1C(=O)N1CCN(S(=O)(=O)c2ccccc2C(F)(F)F)CC1`: the activation is 0.62% (inactive). Take `Cc1ccc(C)c2c1cc(C)c1nnc(SCC(=O)Nc3cccc(C(=O)O)c3)n12`: the activation was 1.47% (inactive). As for `CCC(CC)C(=O)Nc1c2c(nn1-c1ccc(C)cc1)CS(=O)(=O)C2`, the activation is -0.47% (inactive).

Consider `Cc1ccc(NC(=O)C(C)c2cccc(C(=O)c3ccccc3)c2)cc1` (stereo unspecified), for which the activation is 3.5% (inactive). To `CC(C)(C)S(=O)(=O)N1Cc2cc(CO)cc(CCO)c2[C@H]1CCO` belongs 0.36% (inactive). To `CN(c1ccccc1)S(=O)(=O)c1ccc(NC(=O)COc2ccccc2)cc1` belongs 7.3% (inactive); to `CCCOc1cc(C)c(S(=O)(=O)n2nnc3ccccc32)cc1C`, 0.16% (inactive); to `Cn1nnnc1SCC(=O)NNC(=O)c1ccc(Br)cc1`, -0.47% (inactive). For the molecule `CN1C(=O)c2cccc3c(N)ccc(c23)C1=O`, the activation is 28.8% (active). Take `CC(C)NC(=O)C1(C)CCCCN1Cc1cccc(C(F)(F)F)c1` (stereo unspecified): the activation was -0.34% (inactive). Turning to `NS(=O)(=O)c1ccc(NC(=O)COC(=O)CCc2c[nH]c3ccccc23)cc1`, the activation is 2.12% (inactive).

Values taken from PubChem BioAssay AID602248 (The Scripps Research Institute Molecular Screening Center, 2012).
